# Assay results taken from paper PMC7862700, “An all-to-all approach to the identification of sequence-specific readers for epigenetic DNA modifications on cytosine”.
# Columns and labels:
# Experiment in all cases: DAPPL (digital affinity profiling via proximity ligation, sequencing); 10 mM Tris-HCl pH 7.5, 50 mM NaCl, 1 mM DTT, 4% glycerol, room temperature, 30 min; GST-TFs on glutathione beads, 16-mer random dsDNA library, 0.1% formaldehyde crosslink after washing; high values mean tight binding
# FLI1 = biological target: T1, FLI1 (Homo sapiens, UniProt Q01543 1-452); details: protein: recombinant; tags: N-terminal GST; dsDNA, one strand shown
# T1 sequence: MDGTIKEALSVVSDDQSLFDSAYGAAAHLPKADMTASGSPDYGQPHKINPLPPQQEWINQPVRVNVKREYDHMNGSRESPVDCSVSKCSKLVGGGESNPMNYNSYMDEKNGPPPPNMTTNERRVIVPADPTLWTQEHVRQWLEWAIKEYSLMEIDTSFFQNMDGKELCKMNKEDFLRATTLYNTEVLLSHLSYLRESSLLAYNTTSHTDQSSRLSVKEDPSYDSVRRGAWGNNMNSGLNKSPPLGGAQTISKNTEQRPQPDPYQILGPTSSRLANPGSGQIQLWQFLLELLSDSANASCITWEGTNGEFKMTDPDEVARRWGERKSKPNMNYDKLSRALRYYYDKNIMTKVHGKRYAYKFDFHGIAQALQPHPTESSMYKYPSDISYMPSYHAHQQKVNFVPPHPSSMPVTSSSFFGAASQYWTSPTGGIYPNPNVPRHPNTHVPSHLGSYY
# Outline: (§1)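 Human transcription factors fused to GST were expressed in yeast, captured on glutathione beads, given DNA barcodes and pooled with a GST-only negative control. Pools were incubated with 200 nmole of a 16-mer random double-stranded DNA library in Tris/NaCl/DTT/glycerol buffer at room temperature for 30 min. They were then washed, crosslinked with 0.1% formaldehyde, proximity-ligated (BsaI/T4 ligase, 1 h, 37 °C), PCR-amplified and sequenced on an Illumina NextSeq500. Binding signal is each 6-mer's read frequency for a factor divided by its frequency for the GST control.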
# ELK1 = biological target: T2, ELK1 (Homo sapiens, UniProt P19419 1-428); details: protein: recombinant; tags: N-terminal GST; dsDNA, one strand shown
# T2 sequence: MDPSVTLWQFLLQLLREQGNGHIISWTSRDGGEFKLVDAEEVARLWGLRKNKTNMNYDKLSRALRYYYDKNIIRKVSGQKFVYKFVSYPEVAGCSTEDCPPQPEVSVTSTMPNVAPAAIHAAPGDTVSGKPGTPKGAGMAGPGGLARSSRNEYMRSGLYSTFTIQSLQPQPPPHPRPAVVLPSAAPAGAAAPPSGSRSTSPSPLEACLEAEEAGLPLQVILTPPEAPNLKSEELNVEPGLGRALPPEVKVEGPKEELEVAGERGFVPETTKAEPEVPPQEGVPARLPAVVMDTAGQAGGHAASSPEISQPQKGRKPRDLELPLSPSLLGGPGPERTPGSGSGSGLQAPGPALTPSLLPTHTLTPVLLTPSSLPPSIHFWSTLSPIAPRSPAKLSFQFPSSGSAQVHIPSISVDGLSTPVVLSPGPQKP
# Outline: as §1
# GABPA = biological target: T3, GABPA (Homo sapiens, UniProt Q06546 1-454); details: protein: recombinant; tags: N-terminal GST; dsDNA, one strand shown
# T3 sequence: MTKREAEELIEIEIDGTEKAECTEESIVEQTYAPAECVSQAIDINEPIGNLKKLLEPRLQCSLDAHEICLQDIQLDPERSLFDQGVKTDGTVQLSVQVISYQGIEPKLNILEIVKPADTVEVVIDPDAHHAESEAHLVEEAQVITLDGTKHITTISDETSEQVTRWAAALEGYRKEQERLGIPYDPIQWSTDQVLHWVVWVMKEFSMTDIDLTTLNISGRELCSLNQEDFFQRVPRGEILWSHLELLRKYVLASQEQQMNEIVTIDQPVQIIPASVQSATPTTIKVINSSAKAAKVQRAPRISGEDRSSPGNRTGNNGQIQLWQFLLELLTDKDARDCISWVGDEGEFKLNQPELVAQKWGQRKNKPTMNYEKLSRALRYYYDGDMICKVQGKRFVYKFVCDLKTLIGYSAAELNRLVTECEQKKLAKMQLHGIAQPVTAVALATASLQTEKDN
# Outline: as §1
# ERG = biological target: T4, ERG (Homo sapiens, UniProt P11308 1-479); details: protein: recombinant; tags: N-terminal GST; dsDNA, one strand shown
# T4 sequence: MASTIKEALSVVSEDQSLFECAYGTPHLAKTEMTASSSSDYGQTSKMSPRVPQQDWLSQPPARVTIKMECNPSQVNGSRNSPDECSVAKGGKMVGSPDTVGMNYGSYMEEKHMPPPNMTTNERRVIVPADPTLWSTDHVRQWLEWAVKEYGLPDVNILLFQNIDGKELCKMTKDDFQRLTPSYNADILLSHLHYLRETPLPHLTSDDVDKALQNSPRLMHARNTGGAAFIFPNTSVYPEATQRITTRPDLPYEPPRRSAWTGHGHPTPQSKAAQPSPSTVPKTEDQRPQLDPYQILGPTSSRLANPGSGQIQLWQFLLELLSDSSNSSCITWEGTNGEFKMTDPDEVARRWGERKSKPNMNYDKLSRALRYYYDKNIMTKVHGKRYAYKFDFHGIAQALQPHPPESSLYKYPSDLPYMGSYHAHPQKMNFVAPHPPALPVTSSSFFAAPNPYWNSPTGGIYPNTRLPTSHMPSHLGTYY
# Outline: as §1
# ELF1 = ELF1 (Homo sapiens, UniProt P32519 1-619); details: protein: recombinant; tags: N-terminal GST; dsDNA, one strand shown
# Chain of ELF1 (P32519 whole entry): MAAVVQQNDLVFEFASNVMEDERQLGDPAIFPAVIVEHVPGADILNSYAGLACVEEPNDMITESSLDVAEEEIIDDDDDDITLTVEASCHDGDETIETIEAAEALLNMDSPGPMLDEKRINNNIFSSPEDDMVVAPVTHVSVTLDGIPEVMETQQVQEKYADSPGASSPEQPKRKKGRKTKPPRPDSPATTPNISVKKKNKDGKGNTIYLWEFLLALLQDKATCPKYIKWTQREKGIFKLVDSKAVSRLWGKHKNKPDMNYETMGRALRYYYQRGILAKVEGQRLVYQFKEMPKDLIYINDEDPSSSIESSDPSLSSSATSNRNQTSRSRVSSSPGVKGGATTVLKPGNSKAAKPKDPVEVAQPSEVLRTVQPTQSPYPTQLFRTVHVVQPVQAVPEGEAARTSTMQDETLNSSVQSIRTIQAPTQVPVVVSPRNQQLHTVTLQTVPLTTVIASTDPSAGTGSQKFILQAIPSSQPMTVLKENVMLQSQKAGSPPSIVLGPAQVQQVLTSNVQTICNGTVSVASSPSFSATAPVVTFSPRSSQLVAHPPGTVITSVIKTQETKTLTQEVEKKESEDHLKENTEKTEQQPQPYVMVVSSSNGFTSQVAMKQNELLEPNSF
# Outline: as §1
# EHF = biological target: T5, EHF (Homo sapiens, UniProt Q9NZC4 1-300); details: protein: recombinant; tags: N-terminal GST; dsDNA, one strand shown
# T5 sequence: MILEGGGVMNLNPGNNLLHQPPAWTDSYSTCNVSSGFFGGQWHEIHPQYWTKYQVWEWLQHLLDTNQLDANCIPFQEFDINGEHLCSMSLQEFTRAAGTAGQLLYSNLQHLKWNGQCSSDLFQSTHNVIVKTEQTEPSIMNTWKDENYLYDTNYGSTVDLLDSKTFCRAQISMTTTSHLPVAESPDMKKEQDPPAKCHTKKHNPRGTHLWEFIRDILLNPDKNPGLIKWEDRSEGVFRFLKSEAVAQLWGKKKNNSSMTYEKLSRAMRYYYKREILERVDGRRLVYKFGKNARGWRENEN
# Outline: as §1
# SPI1 = SPI1 (Homo sapiens, UniProt P17947 1-270); details: protein: recombinant; tags: N-terminal GST; dsDNA, one strand shown
# Outline: as §1
# SPIB = SPIB (Homo sapiens, UniProt Q01892 1-262); details: protein: recombinant; tags: N-terminal GST; dsDNA, one strand shown
# Chain of SPIB (Q01892 whole entry): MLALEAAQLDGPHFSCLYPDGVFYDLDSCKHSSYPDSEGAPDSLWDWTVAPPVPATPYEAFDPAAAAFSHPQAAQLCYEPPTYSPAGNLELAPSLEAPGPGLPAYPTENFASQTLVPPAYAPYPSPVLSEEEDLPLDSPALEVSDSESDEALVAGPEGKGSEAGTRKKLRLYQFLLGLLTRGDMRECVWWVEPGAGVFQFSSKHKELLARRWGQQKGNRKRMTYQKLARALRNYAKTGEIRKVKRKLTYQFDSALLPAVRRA
# Outline: as §1
# ELK3 = biological target: T6, ELK3 (Homo sapiens, UniProt P41970 1-407); details: protein: recombinant; tags: N-terminal GST; dsDNA, one strand shown
# T6 sequence: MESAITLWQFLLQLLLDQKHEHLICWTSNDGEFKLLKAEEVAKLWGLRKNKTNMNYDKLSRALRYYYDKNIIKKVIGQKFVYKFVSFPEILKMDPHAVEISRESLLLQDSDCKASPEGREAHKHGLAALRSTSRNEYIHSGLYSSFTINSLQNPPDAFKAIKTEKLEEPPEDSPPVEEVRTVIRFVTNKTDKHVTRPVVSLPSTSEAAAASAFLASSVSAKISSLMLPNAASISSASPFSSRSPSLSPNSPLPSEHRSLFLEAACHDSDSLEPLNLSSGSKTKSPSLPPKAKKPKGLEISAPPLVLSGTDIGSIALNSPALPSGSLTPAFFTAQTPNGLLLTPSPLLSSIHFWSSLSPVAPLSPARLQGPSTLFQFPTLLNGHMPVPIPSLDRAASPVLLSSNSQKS
# Outline: as §1
# FEV = biological target: T7, FEV (Homo sapiens, UniProt Q99581 1-238); details: protein: recombinant; tags: N-terminal GST; dsDNA, one strand shown
# T7 sequence: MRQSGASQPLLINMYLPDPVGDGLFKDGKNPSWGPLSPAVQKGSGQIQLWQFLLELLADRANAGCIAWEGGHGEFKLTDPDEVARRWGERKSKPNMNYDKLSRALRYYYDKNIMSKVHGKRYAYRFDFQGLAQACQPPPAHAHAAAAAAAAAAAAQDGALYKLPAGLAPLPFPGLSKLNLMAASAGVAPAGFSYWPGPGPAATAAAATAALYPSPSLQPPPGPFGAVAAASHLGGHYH
# Outline: as §1
# ETV5 = ETV5 (Homo sapiens, UniProt P41161 1-510); details: protein: recombinant; tags: N-terminal GST; dsDNA, one strand shown
# Chain of ETV5 (P41161 whole entry): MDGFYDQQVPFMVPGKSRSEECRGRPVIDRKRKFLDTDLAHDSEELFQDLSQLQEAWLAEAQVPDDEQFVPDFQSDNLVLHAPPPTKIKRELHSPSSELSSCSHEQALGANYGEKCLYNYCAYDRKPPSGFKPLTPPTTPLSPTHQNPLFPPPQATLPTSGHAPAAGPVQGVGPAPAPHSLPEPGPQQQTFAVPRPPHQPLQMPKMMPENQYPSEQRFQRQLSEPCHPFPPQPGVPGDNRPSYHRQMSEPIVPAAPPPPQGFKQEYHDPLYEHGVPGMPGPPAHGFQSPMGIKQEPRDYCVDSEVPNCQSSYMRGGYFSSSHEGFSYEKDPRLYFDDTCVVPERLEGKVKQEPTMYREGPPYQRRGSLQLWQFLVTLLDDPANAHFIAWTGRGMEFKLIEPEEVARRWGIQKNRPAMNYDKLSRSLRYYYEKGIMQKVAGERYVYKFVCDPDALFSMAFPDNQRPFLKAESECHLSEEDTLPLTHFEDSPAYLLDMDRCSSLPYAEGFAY
# Outline: as §1
# HSF1 = HSF1 (Homo sapiens, UniProt Q00613 1-529); details: protein: recombinant; tags: N-terminal GST; chain copies: 3; dsDNA, one strand shown
# Chain of HSF1 (Q00613 whole entry): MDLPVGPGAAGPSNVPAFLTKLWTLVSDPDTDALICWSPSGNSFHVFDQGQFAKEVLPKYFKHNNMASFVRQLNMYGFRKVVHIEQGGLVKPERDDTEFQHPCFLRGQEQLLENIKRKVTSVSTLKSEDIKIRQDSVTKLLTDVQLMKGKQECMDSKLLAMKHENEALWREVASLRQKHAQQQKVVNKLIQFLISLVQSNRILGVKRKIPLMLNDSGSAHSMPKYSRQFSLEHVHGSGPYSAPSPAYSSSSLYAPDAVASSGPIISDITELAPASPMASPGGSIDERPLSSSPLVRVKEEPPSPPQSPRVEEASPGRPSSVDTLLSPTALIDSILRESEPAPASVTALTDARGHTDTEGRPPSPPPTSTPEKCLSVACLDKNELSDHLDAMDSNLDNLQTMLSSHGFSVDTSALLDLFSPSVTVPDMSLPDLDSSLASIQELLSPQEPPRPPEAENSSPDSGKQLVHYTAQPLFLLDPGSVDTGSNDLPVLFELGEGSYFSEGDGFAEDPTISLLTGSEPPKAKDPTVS
# Outline: as §1
# SPIC = biological target: T8, SPIC (Homo sapiens, UniProt Q8N5J4 1-248); details: protein: recombinant; tags: N-terminal GST; dsDNA, one strand shown
# T8 sequence: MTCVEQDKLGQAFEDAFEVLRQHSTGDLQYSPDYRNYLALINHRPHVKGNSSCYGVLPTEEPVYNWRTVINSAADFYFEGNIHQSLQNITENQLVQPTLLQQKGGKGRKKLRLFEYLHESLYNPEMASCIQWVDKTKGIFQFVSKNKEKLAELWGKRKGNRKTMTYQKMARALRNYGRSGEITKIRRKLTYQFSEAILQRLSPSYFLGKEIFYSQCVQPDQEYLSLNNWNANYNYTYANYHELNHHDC
# Outline: as §1
# ELF4 = ELF4 (Homo sapiens, UniProt Q99607 1-663); details: protein: recombinant; tags: N-terminal GST; dsDNA, one strand shown
# Chain of ELF4 (Q99607 whole entry): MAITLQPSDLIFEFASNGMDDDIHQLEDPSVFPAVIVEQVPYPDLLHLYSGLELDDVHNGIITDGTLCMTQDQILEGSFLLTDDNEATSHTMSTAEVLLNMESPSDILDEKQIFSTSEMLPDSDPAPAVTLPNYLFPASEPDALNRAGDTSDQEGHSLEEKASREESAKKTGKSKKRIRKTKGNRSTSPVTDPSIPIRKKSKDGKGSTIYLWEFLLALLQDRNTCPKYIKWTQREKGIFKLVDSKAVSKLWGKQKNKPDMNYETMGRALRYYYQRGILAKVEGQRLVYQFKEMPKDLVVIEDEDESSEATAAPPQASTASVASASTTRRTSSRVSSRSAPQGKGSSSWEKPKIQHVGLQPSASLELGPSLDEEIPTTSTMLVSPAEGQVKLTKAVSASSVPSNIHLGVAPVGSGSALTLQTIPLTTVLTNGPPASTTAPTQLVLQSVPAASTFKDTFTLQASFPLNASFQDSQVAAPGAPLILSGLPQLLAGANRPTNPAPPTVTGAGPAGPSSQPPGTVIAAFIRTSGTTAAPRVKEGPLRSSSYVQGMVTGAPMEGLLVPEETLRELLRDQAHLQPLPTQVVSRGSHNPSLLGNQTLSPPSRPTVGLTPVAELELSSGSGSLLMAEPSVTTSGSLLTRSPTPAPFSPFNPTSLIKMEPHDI
# Outline: as §1
# ELK4 = biological target: T9, ELK4 (Homo sapiens, UniProt P28324-2 1-405); details: protein: recombinant; tags: N-terminal GST; dsDNA, one strand shown
# T9 sequence: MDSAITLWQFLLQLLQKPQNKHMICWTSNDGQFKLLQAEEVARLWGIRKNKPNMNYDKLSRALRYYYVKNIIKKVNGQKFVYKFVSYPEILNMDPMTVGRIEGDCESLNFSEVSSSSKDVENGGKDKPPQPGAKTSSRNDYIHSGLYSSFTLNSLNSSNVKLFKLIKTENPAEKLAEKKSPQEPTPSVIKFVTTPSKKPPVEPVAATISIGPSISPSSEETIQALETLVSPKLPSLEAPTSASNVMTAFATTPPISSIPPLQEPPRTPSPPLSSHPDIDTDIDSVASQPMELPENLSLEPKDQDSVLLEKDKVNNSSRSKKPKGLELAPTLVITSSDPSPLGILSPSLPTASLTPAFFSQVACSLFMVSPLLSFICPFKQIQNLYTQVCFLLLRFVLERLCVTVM
# Outline: as §1
# ETV2 = biological target: T10, ETV2 (Homo sapiens, UniProt O00321 1-342); details: protein: recombinant; tags: N-terminal GST; dsDNA, one strand shown
# T10 sequence: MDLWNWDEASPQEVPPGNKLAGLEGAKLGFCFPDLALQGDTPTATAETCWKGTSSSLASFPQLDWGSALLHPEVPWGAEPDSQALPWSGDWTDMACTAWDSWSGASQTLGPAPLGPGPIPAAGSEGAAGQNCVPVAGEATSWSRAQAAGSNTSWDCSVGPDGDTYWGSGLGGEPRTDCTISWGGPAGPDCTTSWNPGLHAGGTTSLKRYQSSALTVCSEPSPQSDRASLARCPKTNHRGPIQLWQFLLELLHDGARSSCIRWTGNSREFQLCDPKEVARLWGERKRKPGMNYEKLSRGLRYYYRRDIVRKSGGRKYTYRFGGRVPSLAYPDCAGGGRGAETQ
# Outline: as §1
# ELF3 = biological target: T11, ELF3 (Homo sapiens, UniProt P78545 1-371); details: protein: recombinant; tags: N-terminal GST; dsDNA, one strand shown
# T11 sequence: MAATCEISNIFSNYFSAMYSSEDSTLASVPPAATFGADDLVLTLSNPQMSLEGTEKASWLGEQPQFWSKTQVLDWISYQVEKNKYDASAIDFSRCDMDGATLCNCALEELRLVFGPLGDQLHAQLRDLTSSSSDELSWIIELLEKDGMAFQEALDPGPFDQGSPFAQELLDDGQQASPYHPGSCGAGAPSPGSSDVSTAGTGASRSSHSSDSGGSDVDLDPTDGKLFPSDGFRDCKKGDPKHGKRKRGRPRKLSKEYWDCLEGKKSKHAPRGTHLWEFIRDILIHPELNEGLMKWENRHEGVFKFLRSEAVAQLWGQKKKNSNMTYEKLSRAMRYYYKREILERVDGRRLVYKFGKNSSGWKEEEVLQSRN
# Outline: as §1
# CRX = CRX (Homo sapiens, UniProt O43186 1-299); details: protein: recombinant; tags: N-terminal GST; dsDNA, one strand shown
# Chain of CRX (O43186 whole entry): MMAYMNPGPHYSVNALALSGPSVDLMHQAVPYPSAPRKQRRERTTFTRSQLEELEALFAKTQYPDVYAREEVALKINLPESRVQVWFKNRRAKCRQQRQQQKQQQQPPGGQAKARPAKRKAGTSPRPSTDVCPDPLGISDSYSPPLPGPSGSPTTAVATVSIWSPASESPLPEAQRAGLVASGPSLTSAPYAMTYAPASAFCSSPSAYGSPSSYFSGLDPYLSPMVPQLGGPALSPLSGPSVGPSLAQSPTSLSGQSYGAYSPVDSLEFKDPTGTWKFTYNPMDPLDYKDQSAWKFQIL
# Outline: as §1
# ETV1 = ETV1 (Homo sapiens, UniProt P50549 1-477); details: protein: recombinant; tags: N-terminal GST; dsDNA, one strand shown
# Chain of ETV1 (P50549 whole entry): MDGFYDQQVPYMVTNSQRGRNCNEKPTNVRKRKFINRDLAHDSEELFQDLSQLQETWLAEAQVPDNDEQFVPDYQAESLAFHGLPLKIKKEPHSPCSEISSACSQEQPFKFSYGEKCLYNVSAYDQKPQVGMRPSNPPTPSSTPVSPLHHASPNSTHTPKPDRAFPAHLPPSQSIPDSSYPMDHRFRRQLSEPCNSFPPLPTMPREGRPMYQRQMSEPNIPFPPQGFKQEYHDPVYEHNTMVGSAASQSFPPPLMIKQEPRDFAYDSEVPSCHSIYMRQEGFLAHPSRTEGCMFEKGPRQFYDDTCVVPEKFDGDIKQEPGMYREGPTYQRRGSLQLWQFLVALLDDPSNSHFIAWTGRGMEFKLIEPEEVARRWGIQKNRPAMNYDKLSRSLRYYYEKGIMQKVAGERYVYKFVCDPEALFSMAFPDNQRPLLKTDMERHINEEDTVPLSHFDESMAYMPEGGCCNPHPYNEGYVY
# Outline: as §1
sequence,measurement,setting,value
CTCAAG,binding signal,FLI1,"1.29 fold enrichment (6-mer frequency, TF over GST control)"
same,binding signal,ELK1,"1.17 fold enrichment (6-mer frequency, TF over GST control)"
same,binding signal,GABPA,"1.14 fold enrichment (6-mer frequency, TF over GST control)"
same,binding signal,ERG,"1.18 fold enrichment (6-mer frequency, TF over GST control)"
same,binding signal,ELF1,"1.18 fold enrichment (6-mer frequency, TF over GST control)"
same,binding signal,EHF,"1.21 fold enrichment (6-mer frequency, TF over GST control)"
same,binding signal,SPI1,"1.22 fold enrichment (6-mer frequency, TF over GST control)"
same,binding signal,SPIB,"1.2 fold enrichment (6-mer frequency, TF over GST control)"
same,binding signal,ELK3,"1.32 fold enrichment (6-mer frequency, TF over GST control)"
same,binding signal,FEV,"1.16 fold enrichment (6-mer frequency, TF over GST control)"
same,binding signal,ETV5,"1.14 fold enrichment (6-mer frequency, TF over GST control)"
same,binding signal,HSF1,"1.19 fold enrichment (6-mer frequency, TF over GST control)"
same,binding signal,SPIC,"1.1 fold enrichment (6-mer frequency, TF over GST control)"
same,binding signal,ELF4,"1.19 fold enrichment (6-mer frequency, TF over GST control)"
same,binding signal,ELK4,"1.09 fold enrichment (6-mer frequency, TF over GST control)"
same,binding signal,ETV2,"1.11 fold enrichment (6-mer frequency, TF over GST control)"
same,binding signal,ELF3,"1.22 fold enrichment (6-mer frequency, TF over GST control)"
same,binding signal,CRX,"1.2 fold enrichment (6-mer frequency, TF over GST control)"
same,binding signal,ETV1,"1.21 fold enrichment (6-mer frequency, TF over GST control)"
